Out of some 4,400 compounds screened, about 390 (8.9%) showed an effect of 50% or more. The sample as a whole holds a higher share of strong results than the screen did.
system: Trypanosoma brucei; test: DNDI: Inhibition of Human African Trypanosomiasis, SBRI 427, in vitro at 2 ug.mL-1; type: functional

Row | Compound | % inhibition [%]
1 | COc1cccc(Oc2ccc(/C(=N/O)NC3CCC(C)CC3)cn2)c1 (stereo unspecified) | 89
2 | c1csc(-c2nc(CN3CCCCCCC3)co2)c1 | 3
3 | O/N=C(\NCc1cccs1)c1cccnc1OCC1CCCCC1 | -4
4 | Cc1ccc(/C(N)=N/O)c(Oc2c(F)c(F)cc(F)c2F)n1 | 4
5 | CCCN(Cc1coc(-c2cccc(C)c2)n1)c1ccccc1 | 7
6 | COCCN(Cc1coc(-c2ccccc2C)n1)C(C)C | -31
7 | CC(C)c1ccc(N/C(=N\O)c2ccc(Oc3ccc(-n4ccnc4)cc3)nc2)cc1 | 11
8 | C=C(C)CN(CC)Cc1coc(-c2cccc3ccccc23)n1 | -7
9 | CC(C)(C)CNCc1coc(-c2ccccc2Br)n1 | 7
10 | Fc1cccc(-c2nc(CN3CCCCCC3)co2)c1 | 5
11 | CSCCN/C(=N\O)c1ccc(C)nc1Oc1ccc2ccccc2c1 | 7
12 | COc1ccccc1Oc1ncccc1/C(=N/O)NC1CCCC1 | 99
13 | COc1ccccc1CN/C(=N\O)c1ccc(C)nc1Oc1ccc(F)c(Cl)c1 | 11
14 | CCC(CC)N/C(=N\O)c1ccnc(Oc2ccc(OC)cc2)c1 | 97
15 | Cc1ccc(/C(=N/O)NC2CC(C)CC(C)(C)C2)c(Oc2ccc(Cl)cc2-c2ccno2)n1 (stereo unspecified) | 16
16 | Cc1ccc(Oc2nc(C)ccc2/C(=N/O)NC2CCCC2)cc1 | 97
17 | Cc1cc(Oc2ccc(/C(=N/O)NC3CCc4ccccc43)cn2)cc(C(C)C)c1 (stereo unspecified) | 35
18 | CCN(Cc1coc(-c2ccc(F)cc2)n1)c1ccc2c(c1)OCO2 | -2
19 | COc1ccc(Oc2nc(C)ccc2/C(=N/O)NC2CC2)cc1 | 4
20 | Cc1ccc(/C(=N/O)NCc2ccco2)c(Oc2ccc(Cl)cc2-c2ccno2)n1 | 13
21 | CCOc1ccccc1-c1nc(CN(C)CC2OCCO2)co1 | -5
22 | O/N=C(\NC1CCc2ccccc21)c1cccnc1Oc1ccc(-n2cncn2)cc1 (stereo unspecified) | 31
23 | CC(C)COc1ncccc1/C(=N/O)NCc1ccco1 | 3

Row | Compound | % inhibition [%]
24 | COc1cc(C)ccc1Oc1nc(C)ccc1/C(=N/O)NC1CCCC1 | -8
25 | Cc1ccc(/C(=N/O)N2CCSC2)c(Oc2ccc3oc4ccccc4c3c2)n1 | 14
26 | CCOc1ccccc1-c1nc(CNC(C)c2ccc(C)cc2)co1 (stereo unspecified) | 15
27 | C#CC(CC)(CC)NCc1coc(-c2ccc(OC)cc2)n1 | -8
28 | CC(C)CN/C(=N\O)c1ccc(Oc2ccc3ccccc3c2)nc1 | 2
29 | COc1ccc(NCc2coc(-c3cccc(F)c3)n2)cc1 | 14
30 | CCOc1ccccc1CN/C(=N\O)c1cccnc1Oc1ccccc1SC | 100
31 | Cc1cccc(Oc2ncccc2/C(=N/O)N2CCOCC2)c1C | 10
32 | CC(C)(C)CN/C(=N\O)c1ccnc(Oc2cc(Cl)ccc2Cl)c1 | 56
33 | COCCN(/C(=N\O)c1ccc(Oc2ccc(C)cc2C)nc1)C(C)C | 5
34 | COCCN(/C(=N\O)c1cccnc1Oc1ccccc1F)C(C)C | 5
35 | Cc1ccc(/C(N)=N/O)c(Oc2ccc(F)c(Cl)c2)n1 | 20
36 | COc1ccc(CN/C(=N\O)c2cccnc2Oc2ccccc2)cc1 | 14
37 | COc1ccc(Oc2nc(C)ccc2/C(=N/O)N(C)Cc2cccnc2)cc1 | -3
38 | Cc1ccc(/C(=N/O)n2ccnc2)c(OCc2ccccn2)n1 | 16
39 | O/N=C(/c1ccnc(Oc2cccc(F)c2)c1)N1CCCCCC1 | 3
40 | COCC(C)NCc1coc(-c2ccccc2C)n1 (stereo unspecified) | 9
41 | c1ccc(-c2nc(CNCC3CC3)co2)cc1 | 28
42 | Brc1ccccc1-c1nc(CN(Cc2ccccn2)Cc2ccccn2)co1 | 9
43 | Cc1ccc(/C(=N/O)N2CCC(N(C)C)C2)c(OCc2cccc(F)c2)n1 (stereo unspecified) | -7
44 | O/N=C(/c1ccc(Oc2ccc3ccccc3c2)nc1)N1CCCCC1 | 12
45 | Fc1ccc(-c2nc(CNCCN3CCCCC3)co2)cc1 | -17
46 | CC(C)(C)COc1ncccc1/C(=N/O)n1ccnc1 | 30

Row | Compound | % inhibition [%]
47 | Cc1cccc(Oc2ncccc2/C(=N/O)N2CCC=N2)c1C | 2
48 | CC(C)c1ccc(Oc2ncccc2/C(=N/O)NCc2ccncc2)cc1 | 1
49 | CCOc1ccc(-c2nc(CN3CCc4cc(OC)c(OC)cc4C3C(C)C)co2)cc1 (stereo unspecified) | 15
50 | CCOc1ccccc1CN/C(=N\O)c1cccnc1OCc1cccc(F)c1 | 72
51 | Cc1cc(C)cc(CN/C(=N\O)c2cccnc2Oc2c(F)cccc2F)c1 | 100
52 | Cc1ccc(CCNCc2coc(-c3ccc(Cl)cc3Cl)n2)cc1 | -7
53 | c1csc(-c2nc(CNC3CCCC3)co2)c1 | -11
54 | CCC(CC)NCc1coc(-c2ccccc2Cl)n1 | -8
55 | CC1CCCN1/C(=N\O)c1cccnc1Oc1ccc(Cl)cc1 (stereo unspecified) | -13
56 | Cc1ccc(/C(=N/O)NC2CC(C)CC(C)(C)C2)c(OCC(C)C)n1 (stereo unspecified) | 97
57 | Cc1cc(C)cc(Oc2nc(C)ccc2/C(=N/O)NCCN2CCOCC2)c1 | 15
58 | COc1cc(-c2nc(CN3CCC(Cc4ccccc4)CC3)co2)cc(OC)c1OC | 6
59 | Cc1ccc(/C(=N/O)NC2CCCCC2)c(Oc2ccc3ccccc3c2)n1 | 97
60 | Clc1ccc(-c2nc(CNC3C[C@H]4CC[C@@H]3C4)co2)c(Cl)c1 (stereo partly specified) | 52
61 | O/N=C(\NCC1CC1)c1cccnc1OCc1ccccc1 | 99
62 | CCOc1ccccc1CN/C(=N\O)c1cccnc1Oc1ccc(OC)cc1 | 98
63 | CCOc1ccccc1-c1nc(CN2CCN(c3ccc(C)cc3C)CC2)co1 | 7
64 | CCN(CC)c1cccc(Oc2ncccc2/C(=N/O)NC2CC(C)CC(C)(C)C2)c1 (stereo unspecified) | -6
65 | CCC(C)(C)N/C(=N\O)c1ccc(Oc2cccc3c2OC(C)(C)C3)nc1 | 11
66 | COc1cc(-c2nc(CNCc3cccnc3)co2)cc(OC)c1OC | 25
67 | Cc1cccc(-c2nc(Cn3cc(-c4ccccc4)c(C)n3)co2)c1 | -11
68 | COc1ccc(-c2nc(CNC(C)c3cccc4ccccc34)co2)cc1 (stereo unspecified) | 13
69 | CCC(C)(C)N/C(=N\O)c1ccc(Oc2cc(C)cc(C(C)C)c2)nc1 | 91

Row | Compound | % inhibition [%]
70 | COc1ccc(Oc2cc(/C(=N/O)NCC(C)(C)C)ccn2)cc1 | 92
71 | Cc1ccc(Oc2nc(C)ccc2/C(=N/O)N2CCSC2)c(C)c1 | 26
72 | Cc1cccc(-c2nc(CN(C)CC#N)co2)c1 | 4
73 | Cc1cccc(-c2nc(Cn3nc(N)cc3C)co2)c1 | 9
74 | COc1ccc(Oc2nc(C)ccc2/C(=N/O)NCc2ccc(C)o2)cc1 | 16
75 | O/N=C(\NCc1ccco1)c1cccnc1OCc1ccccc1 | 17
76 | FC(F)(F)c1ccc(CNCc2coc(-c3cccc4ccccc34)n2)cc1 | 3
77 | CC1CCCC(NCc2coc(-c3ccc(O)cc3)n2)C1C (stereo unspecified) | -13
78 | COc1ccc(NCc2coc(-c3cccc(OC)c3)n2)cc1 | 8
79 | Cc1ccc(-c2nc(Cn3ccnc3C(C)C)co2)cc1 | 39
80 | Cc1ccc(/C(=N/O)NCc2ccccc2F)c(Oc2cc(Cl)ccc2Cl)n1 | 81
81 | CCCC(CCC)NCc1coc(-c2ccc(OCC)cc2)n1 | 99
82 | CCCCN(C)Cc1coc(-c2ccc(OC)cc2)n1 | 9
83 | CN(Cc1coc(-c2ccc(Br)cc2)n1)CC1OCCO1 | 11
84 | CCOc1ccccc1N(Cc1ccccc1)Cc1coc(-c2ccc(O)cc2)n1 | -16
85 | COc1ccc(Oc2nc(C)ccc2/C(=N/O)NCc2cccc(OC)c2)cc1 | 25
86 | Cc1ccccc1-c1nc(CNCC(C)(C)CN(C)C)co1 | -8
87 | COc1ccc(-c2nc(CNCc3ccc(OC)cc3OC)co2)cc1 | 4
88 | O/N=C(\NCc1c(F)cccc1F)c1cccnc1Oc1ccccc1 | 98
89 | CCOc1ccccc1-c1nc(CNC2C[C@@H]3C[C@H]([C@H]2C)C3(C)C)co1 (stereo partly specified) | 101
90 | c1ccc2c(-c3nc(CN4CCC(N5CCCC5)CC4)co3)cccc2c1 | 35
91 | CCOc1ccc(-c2nc(CNC3CCCCCC3)co2)cc1 | 20
92 | CCOc1ccccc1-c1nc(CNCc2ccc(C)o2)co1 | 18

Row | Compound | % inhibition [%]
93 | CC(C)COc1ncccc1/C(=N/O)NC1CCCCC1 | 82
94 | CCOc1ccccc1CN/C(=N\O)c1ccnc(Oc2ccc(Cl)cc2)c1 | 7
95 | CC(C)c1ccc(Oc2ncccc2/C(=N/O)NCc2cccs2)cc1 | 100
96 | CC1CCCC(NCc2coc(-c3ccccc3Br)n2)C1C (stereo unspecified) | 98
97 | Cc1ccc(C(C)C)c(Oc2cc(/C(=N/O)Nc3ccc(C(C)C)cc3)ccn2)c1 | 21
98 | CC(C)(C)c1ccc(CNCc2coc(-c3cccc4ccccc34)n2)cc1 | -1
99 | CCCN(Cc1coc(-c2cccs2)n1)CC1CC1 | 0
100 | O/N=C(\NCc1ccccc1)c1cccnc1Oc1c(F)c(F)cc(F)c1F | 10
101 | CCOc1ccccc1CN/C(=N\O)c1cccnc1OC1CCC1 | 5
102 | CCOc1ccc(-c2nc(CNCc3ccc(C(F)(F)F)cc3)co2)cc1 | -13
103 | COc1cccc(CN/C(=N\O)c2cccnc2OC2CCC2)c1 | -1
104 | Cc1cc(Oc2nc(C)ccc2/C(=N/O)N2CCN(c3ccccc3)CC2)cc(C(C)C)c1 | 5
105 | Cc1ccc(/C(=N/O)NCC2CCCO2)c(Oc2cc(Cl)ccc2Cl)n1 (stereo unspecified) | 85
106 | CCCCN(CCC#N)Cc1coc(-c2ccccc2C)n1 | -4
107 | CN(Cc1cccnc1)/C(=N\O)c1ccnc(Oc2cccc(F)c2)c1 | 2
108 | CC(C)COc1ncccc1/C(=N/O)Nc1ccccc1 | 5
109 | CCOc1ccccc1-c1nc(CN(c2ccccc2)C2CCCCC2)co1 | -3
110 | Cc1cn(Cc2coc(-c3ccc(C(C)(C)C)cc3)n2)c(C)n1 | 58
111 | c1coc(-c2nc(CN3CCN(Cc4ccc5c(c4)OCO5)CC3)co2)c1 | -2
